Several values for one entry are separate records, joined by “and”; a condition that tells them apart may be missing. Equal entries are not always repeated. Inconclusive results are not listed. Some compounds were tested as several samples or in several runs, with calls that do not always agree. Activity calls are given as the source filed them. Unless noted, the call rests on the fitted dose curve; in most records, active means well fitted cell-killing curve with a large enough effect in the repeat runs; inconclusive means weak or mixed curves; inactive means no such curve, though single readings can be large or run the other way.
System: not listed separately
Assay: qHTS assay for identifying genotoxic compounds that show differential cytotoxicity against isogenic chicken DT40 cell lines with known DNA damage response pathways - Rad54/Ku70 mutant cell line (AID 743015); further: nearly all actives have a fitted effect of over 60% in size
Conditions: DT40 Rad54/Ku70 mutant viability, CellTiter-Glo, 40 h; series mostly up to 66.8 µM; activity change, negative = cytotoxicity: at the top concentration
On the % scale 0 is the no-effect control and ±100 the full control effect; potency means the concentration at half of the fitted maximal effect.

Row | SMILES | Potency | activity change, negative = cytotoxicity
1 | CC1(C)[C@H](C(=O)O[C@H](C#N)c2cccc(Oc3ccccc3)c2)[C@@H]1C=C(Br)Br | inactive and 43.3 µM (active) | 
2 | CCC1(C2=NCCN2)Cc2ccccc2O1 (stereo unspecified) | 6.68 µM (active) | 
3 | C=C(Cl)Cl |  | 0.774% [at 95.1 µM] (inactive)
4 | ClCc1ccccc1Cl |  | 2.76% [at 95.1 µM] (inactive)
5 | CCC1(CCC(C)C)C(=O)NC(=O)NC1=O |  | 2.35% (inactive)
6 | CCCN(CCC)c1c([N+](=O)[O-])cc(C(C)C)cc1[N+](=O)[O-] | inactive and 54.5 µM (active) | 
7 | CCCCCCCCn1sccc1=O | 3.07 µM (active) and 1.02 µM (active) | 
8 | CC(C)(C)CC(C)(C)c1ccc(O)cc1 | 27.3 µM (active) | 
9 | Nc1c(Br)cc(Br)c2c1C(=O)c1ccccc1C2=O |  | -7.04% [at 30.7 µM] (inactive)
10 | CC(Oc1cccc(Cl)c1)C(=O)O (stereo unspecified) |  | -9.04% (inactive)
11 | N#CC(C#N)=Cc1ccc(O)c(O)c1 | 26.6 µM (active) | 
12 | Clc1ccc2ccccc2c1 |  | 6.44% [at 95.1 µM] (inactive)
13 | CCOC(=O)c1cncn1C(C)c1ccccc1 (stereo unspecified) |  | -9.66% [at 30.7 µM] (inactive)
14 | Cc1cnc(C2=NC(C)(C(C)C)C(=O)N2)c(C(=O)O)c1 (stereo unspecified) |  | 0.624% (inactive)
15 | Cc1nc(N(C)C)nc(OC(=O)N(C)C)c1C |  | -3.34% (inactive)
16 | CCCCCBr |  | 1.84% [at 95.1 µM] (inactive)
17 | O=C(O)c1cc(Cl)ccc1Cl |  | -2.31% (inactive)
18 | O=C(Cl)OCCOCCOC(=O)Cl |  | 3.99% (inactive)
19 | CN(C)N |  | 9.37% (inactive)

Row | SMILES | Potency | activity change, negative = cytotoxicity
20 | C=CCOCC1CO1 (stereo unspecified) |  | 2.24% (inactive)
21 | C[CH2][Hg][S]c1ccccc1C(=O)O | 266 nM (active) and 109 nM (active) | 
22 | O=C(O)C(Cl)(Cl)Br |  | 9.71% [at 95.1 µM] (inactive)
23 | CCC(C)(C)c1ccc(O)c(C(C)(C)CC)c1 | 53.9 µM (active) and 24.3 µM (active) | 
24 | CCC1(CC)C(=O)NC(=O)NC1=O |  | 4.04% (inactive)
25 | O=C(N[C@H]1CN2CCC1CC2)c1ccc2c(c1)OCCO2 |  | -6.18% (inactive)
26 | O=C1CC[C@@]2(O)[C@H]3Cc4ccc(O)c5c4[C@@]2(CCN3CC2CC2)[C@H]1O5 |  | 2.74% (inactive)
27 | O=CC=O | inactive | 
28 | CCOP(=O)(O)C(N)=O |  | -9.87% (inactive)
29 | COCc1cnc(C2=NC(C)(C(C)C)C(=O)N2)c(C(=O)O)c1 (stereo unspecified) |  | -2.49% (inactive)
30 | CC(Cl)C(=O)O (stereo unspecified) |  | -0.505% [at 95.1 µM] (inactive)
31 | CCCCOC(=O)CCC(=O)OCCCC |  | 14.3% (inactive)
32 | O=C(NCNC(=O)NC1C(=O)NC(=O)N1CO)NC1C(=O)NC(=O)N1CO (stereo unspecified) | inactive | 
33 | CCCC[N+](CCCC)(CCCC)CCCC | 2.43 µM (active) | 
34 | O=C(O)COc1cc(Cl)c(Cl)cc1Cl | inactive | 
35 | FC(F)OC(F)(F)C(F)Cl (stereo unspecified) | inactive | 
36 | NNCCO |  | -6.55% (inactive)
37 | NP(N)(=O)NC(=O)c1ccc(F)cc1 |  | 4.92% (inactive)

System: not listed separately
Assay: qHTS assay to identify small molecule antagonists of the androgen receptor (AR) signaling pathway - cell viability counter screen (AID 743033; further: nearly all actives have a fitted effect of over 45% in size)
Conditions: AR-bla HEK293 viability, CellTiter-Glo luminescence, 16 h; series mostly up to 58.5 µM; activity change, negative = cytotoxicity: at the top concentration

Row | SMILES | Potency | activity change, negative = cytotoxicity
38 | CC1(C)[C@H](C(=O)O[C@H](C#N)c2cccc(Oc3ccccc3)c2)[C@@H]1C=C(Br)Br | inactive | 
39 | CCC1(C2=NCCN2)Cc2ccccc2O1 (stereo unspecified) |  | -22.3% (inactive)
40 | C=C(Cl)Cl |  | 0.115% [at 78.9 µM] (inactive)
41 | ClCc1ccccc1Cl |  | 2.59% [at 78.9 µM] (inactive)
42 | CCC1(CCC(C)C)C(=O)NC(=O)NC1=O |  | 2.02% (inactive)
43 | CCCN(CCC)c1c([N+](=O)[O-])cc(C(C)C)cc1[N+](=O)[O-] | inactive | 
44 | CCCCCCCCn1sccc1=O | 4.37 µM (active) and 20.4 µM (active) | 
45 | CC(C)(C)CC(C)(C)c1ccc(O)cc1 |  | -27% (inactive)
46 | Nc1c(Br)cc(Br)c2c1C(=O)c1ccccc1C2=O |  | -9.57% [at 27 µM] (inactive)
47 | CC(Oc1cccc(Cl)c1)C(=O)O (stereo unspecified) |  | -2.1% (inactive)
48 | N#CC(C#N)=Cc1ccc(O)c(O)c1 |  | 1.48% (inactive)
49 | Clc1ccc2ccccc2c1 |  | -1.38% [at 78.9 µM] (inactive)
50 | CCOC(=O)c1cncn1C(C)c1ccccc1 (stereo unspecified) |  | -9.13% [at 27 µM] (inactive)
51 | Cc1cnc(C2=NC(C)(C(C)C)C(=O)N2)c(C(=O)O)c1 (stereo unspecified) |  | 0.767% (inactive)
52 | Cc1nc(N(C)C)nc(OC(=O)N(C)C)c1C |  | -1.04% (inactive)
53 | CCCCCBr |  | 5.51% [at 78.9 µM] (inactive)
54 | O=C(O)c1cc(Cl)ccc1Cl |  | 1.55% (inactive)
55 | O=C(Cl)OCCOCCOC(=O)Cl |  | 6.21% (inactive)
56 | CN(C)N |  | -0.155% (inactive)

Row | SMILES | Potency | activity change, negative = cytotoxicity
57 | C=CCOCC1CO1 (stereo unspecified) |  | 1.4% (inactive)
58 | C[CH2][Hg][S]c1ccccc1C(=O)O | 10.7 µM (active) and 4.9 µM (active) | 
59 | O=C(O)C(Cl)(Cl)Br |  | 7.57% [at 78.9 µM] (inactive)
60 | CCC(C)(C)c1ccc(O)c(C(C)(C)CC)c1 | 54.4 µM (active) | 
61 | CCC1(CC)C(=O)NC(=O)NC1=O |  | 9.96% (inactive)
62 | O=C(N[C@H]1CN2CCC1CC2)c1ccc2c(c1)OCCO2 |  | 7.28% (inactive)
63 | O=C1CC[C@@]2(O)[C@H]3Cc4ccc(O)c5c4[C@@]2(CCN3CC2CC2)[C@H]1O5 |  | -1.36% (inactive)
64 | O=CC=O | inactive | 
65 | CCOP(=O)(O)C(N)=O |  | 2.87% (inactive)
66 | COCc1cnc(C2=NC(C)(C(C)C)C(=O)N2)c(C(=O)O)c1 (stereo unspecified) |  | 2.84% (inactive)
67 | CC(Cl)C(=O)O (stereo unspecified) |  | -2.01% [at 78.9 µM] (inactive)
68 | CCCCOC(=O)CCC(=O)OCCCC |  | 9.1% (inactive)
69 | O=C(NCNC(=O)NC1C(=O)NC(=O)N1CO)NC1C(=O)NC(=O)N1CO (stereo unspecified) | inactive | 
70 | CCCC[N+](CCCC)(CCCC)CCCC |  | 0.828% (inactive)
71 | O=C(O)COc1cc(Cl)c(Cl)cc1Cl | inactive | 
72 | FC(F)OC(F)(F)C(F)Cl (stereo unspecified) | inactive | 
73 | NNCCO |  | -1.34% (inactive)
74 | NP(N)(=O)NC(=O)c1ccc(F)cc1 |  | 9.45% (inactive)

Target: Androgen receptor (Homo sapiens) (UniProt P10275)
Assay: qHTS assay to identify small molecule antagonists of the androgen receptor (AR) signaling pathway (AID 743035; active means well fitted inhibition curve with a large enough effect in the signal ratio in the repeat runs, not every such curve was filed as active; the % refers to the signal ratio)
Conditions: HEK293 AR-UAS-bla, R1881-stimulated, beta-lactamase FRET, 16 h; series mostly up to 58.5 µM; activity change, negative = inhibition: at the top concentration
Summary of the method: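 Quantitative HTS of the Tox21 10K library used HEK293 AR-UAS-bla cells stimulated with R1881 alongside compound for 16 h at 37C, followed by beta-lactamase FRET detection (LiveBLAzer B/G, 2 h, RT).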

Sequence of Androgen receptor (Homo sapiens) (P10275 whole entry, looked up): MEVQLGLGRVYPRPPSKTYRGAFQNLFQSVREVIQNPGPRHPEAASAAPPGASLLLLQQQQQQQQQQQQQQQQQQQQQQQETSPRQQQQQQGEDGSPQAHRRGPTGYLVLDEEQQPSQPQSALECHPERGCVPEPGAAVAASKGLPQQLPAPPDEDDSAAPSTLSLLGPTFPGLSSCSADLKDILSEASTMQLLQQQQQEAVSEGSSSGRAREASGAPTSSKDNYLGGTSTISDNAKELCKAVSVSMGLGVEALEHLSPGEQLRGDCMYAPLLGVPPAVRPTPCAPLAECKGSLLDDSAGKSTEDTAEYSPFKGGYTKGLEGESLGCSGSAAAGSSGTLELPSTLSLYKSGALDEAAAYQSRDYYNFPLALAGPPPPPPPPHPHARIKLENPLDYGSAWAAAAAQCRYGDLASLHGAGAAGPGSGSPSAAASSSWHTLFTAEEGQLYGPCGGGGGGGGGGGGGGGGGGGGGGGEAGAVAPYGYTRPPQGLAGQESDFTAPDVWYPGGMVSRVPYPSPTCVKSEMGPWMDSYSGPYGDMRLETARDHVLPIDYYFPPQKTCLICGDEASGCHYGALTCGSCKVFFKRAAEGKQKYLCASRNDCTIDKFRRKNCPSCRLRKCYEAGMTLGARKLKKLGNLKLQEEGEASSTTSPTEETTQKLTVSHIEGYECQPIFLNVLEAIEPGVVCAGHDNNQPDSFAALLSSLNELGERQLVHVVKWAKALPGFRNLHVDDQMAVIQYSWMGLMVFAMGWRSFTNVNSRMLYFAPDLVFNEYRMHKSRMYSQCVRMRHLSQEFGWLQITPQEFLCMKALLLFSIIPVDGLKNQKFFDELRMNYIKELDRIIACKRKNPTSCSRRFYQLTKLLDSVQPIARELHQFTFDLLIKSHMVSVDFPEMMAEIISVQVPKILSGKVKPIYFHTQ

Row | SMILES | activity change, negative = inhibition | Potency
75 | CC1(C)[C@H](C(=O)O[C@H](C#N)c2cccc(Oc3ccccc3)c2)[C@@H]1C=C(Br)Br | 0.384% [at 78.9 µM] (inactive) | 
76 | CCC1(C2=NCCN2)Cc2ccccc2O1 (stereo unspecified) |  | 19 µM (active)
77 | C=C(Cl)Cl | 6.54% [at 78.9 µM] (inactive) | 
78 | ClCc1ccccc1Cl | 2.43% [at 78.9 µM] (inactive) | 
79 | CCC1(CCC(C)C)C(=O)NC(=O)NC1=O | -10.9% (inactive) | 
80 | Clc1ccc2ccccc2c1 | -3.09% [at 78.9 µM] (inactive) | 
81 | Cc1cnc(C2=NC(C)(C(C)C)C(=O)N2)c(C(=O)O)c1 (stereo unspecified) | 2.18% (inactive) | 
82 | CCCCCBr | -0.935% [at 78.9 µM] (inactive) | 
83 | CN(C)N | 0.861% (inactive) | 
84 | C[CH2][Hg][S]c1ccccc1C(=O)O |  | 9.52 µM (active) and 3.09 µM (active)
85 | O=C(N[C@H]1CN2CCC1CC2)c1ccc2c(c1)OCCO2 | 6.34% (inactive) | 
86 | O=CC=O |  | inactive
87 | COCc1cnc(C2=NC(C)(C(C)C)C(=O)N2)c(C(=O)O)c1 (stereo unspecified) | 3.65% (inactive) | 
88 | CC(Cl)C(=O)O (stereo unspecified) | 7.82% [at 78.9 µM] (inactive) | 
89 | O=C(NCNC(=O)NC1C(=O)NC(=O)N1CO)NC1C(=O)NC(=O)N1CO (stereo unspecified) |  | inactive
90 | O=C(O)COc1cc(Cl)c(Cl)cc1Cl | -3% (inactive) | 
91 | FC(F)OC(F)(F)C(F)Cl (stereo unspecified) |  | inactive
